A short description of experiment [1]: ACEA_ER_80hr: ACEA Biosciences xCELLigence Real-Time Cell Analysis on Estrogen Receptor Agonism for Proliferation (AID 2282667; active = hit-call score of the fitted dose curve at least 0.9, where 1 is the maximum). Particulars: T47D proliferation, impedance (xCELLigence), 80 h. In outline: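 Cell-growth kinetics were measured by impedance in T47D cells treated continuously with compound (top 100 uM final, 1:4 steps, 8 points). Activity at 80 h was scored as signal gain over the DMSO baseline.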

Experiment [2] can be described thus: APR_HepG2_CellCycleArrest_24hr: Apredica 24-hour HepG2 Assay for Cell Cycle Arrest (AID 2282905).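 Also: cell cycle arrest scored as ratio of 2N to 4N nuclear DNA content.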 As to conditions: imaging, actives raise or lower the signal. The essentials:
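Compounds at 0.39–200 uM (0.5% DMSO) for 24 h, then fixed and Hoechst 33342 stained. Cell-cycle analysis of nuclear DNA content by high-content imaging, fitted bidirectionally versus DMSO.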

Experiment [3] can be described thus: APR_HepG2_NuclearSize_24hr: Apredica 24-hour HepG2 Assay for Nuclear Size (AID 2282907). Particulars: high-content imaging, actives raise or lower the signal. The essentials: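 HepG2 cells exposed 24 h to compounds at 0.39–200 uM (0.5% DMSO), fixed, Hoechst 33342 stained and imaged at 20x; nuclear diameter measured by automated image analysis, fitted bidirectionally against DMSO controls.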

Experiment [4] can be described thus: APR_HepG2_CellLoss_24hr: Apredica 24-hour HepG2 Assay for Cell Loss (AID 2282908).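 As to AC50: fit in both directions so a hit may be cell loss or gain.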 As to conditions: high-content imaging. In outline:
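HepG2 cells exposed 24 hr to 0.39–200 uM compound in duplicate at 0.5% v/v final DMSO. Cells fixed in 3.7% formaldehyde and Hoechst 33342-stained. Cell number came from nuclear imaging at 20x. Bidirectional fit versus DMSO.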

A short description of experiment [5]: APR_HepG2_MicrotubuleCSK_24hr: Apredica 24-hour HepG2 Assay for Microtubule CSK Stabilty (AID 2282909). As to conditions: HepG2 microtubule cytoskeleton imaging, actives raise or lower the signal. In outline: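 HepG2 cells were treated 24 hr with compound at 0.39–200 uM in duplicate (0.5% DMSO final), then fixed and permeabilized. Alpha-tubulin immunofluorescence was imaged by high-content microscopy, with bidirectional fitting against DMSO and taxol as positive control.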

Experiment [6] in a line: APR_HepG2_MitoticArrest_24hr: Apredica 24-hour HepG2 Assay for Mitotic Arrest (AID 2282910). As to conditions: high-content imaging, actives raise or lower the signal. The essentials:
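HepG2 human liver cells were exposed to compounds at 0.39–200 uM (10 concentrations, duplicate) in 0.5% v/v DMSO for 24 hr, then fixed and immunostained for phospho-histone H3 with Hoechst 33342. Mitotic arrest came from HCS fluorescent imaging, fitted bidirectionally against DMSO.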

Experiment [7] can be described thus: APR_HepG2_MitoMembPot_24hr: Apredica 24-hour HepG2 Assay for Mitochondrial Membrane Potential (AID 2282911). As to conditions: imaging, actives raise or lower the signal. In outline: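 Human hepatoma HepG2 cultures received ten compound concentrations up to 200 uM for 24 hr. Membrane-potential dye signal, captured by automated fluorescence microscopy, was scored for gain or loss against DMSO controls.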

A short description of experiment [8]: APR_HepG2_MitoMass_24hr: Apredica 24-hour HepG2 Assay for Mitochondrial Mass (AID 2282912). As to conditions: high-content imaging, actives raise or lower the signal. The essentials: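 HepG2 cells exposed 24 hr to 0.39–200 uM compound, 0.5% v/v DMSO, in duplicate. Stained before fixation with 250 nM MitoTracker Red CMXRos for 30 min, then imaged at 20x with Hoechst nuclei. Fitted in both directions against DMSO.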

Experiment [9] can be described thus: APR_HepG2_CellCycleArrest_72hr: Apredica 72-hour HepG2 Assay for Cell Cycle Arrest (AID 2282914). As to conditions: high-content imaging, actives raise or lower the signal. The essentials:
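Cell cycle arrest in HepG2 was scored from nuclear DNA content after 72 hr compound treatment (0.39–200 uM). Activity, either gain or loss, was fitted against the DMSO baseline.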

A short description of experiment [10]: APR_HepG2_p53Act_24hr: Apredica 24-hour HepG2 Assay for p53 Activation (AID 2282913).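 Also: p53 protein immunofluorescence averaged per cell in HepG2 with Hoechst nuclei.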 Particulars: high-content imaging, actives raise or lower the signal. The essentials: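 Automated fluorescence imaging quantifies p53 immunostaining in HepG2 cells after a 24 hr exposure (0.39–200 uM, duplicate, 0.5% DMSO). Nuclei are located by Hoechst 33342 staining.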

Records with an inconclusive call do not appear. The source made the active and inactive calls. The calls were made as follows, unless noted: active = hit-call score of the fitted dose curve at least 0.9, where 1 is the maximum; inactive = score below 0.9.

Turning to `Cc1ccc(S(=O)(=O)NC(=O)NN2CCCCCC2)cc1`, the compound was called inactive in [1], in [2], in experiment [3], in experiment [4], in experiment [5] and in [6]. The compound was classed as inactive in experiment [7], in experiment [8] and in [9].
In general, AC50 refers to the concentration at which the activity in the assay is half-maximal. For `C=CCc1cc(S(=O)(=O)c2ccc(O)c(CC=C)c2)ccc1O`, the concentration at half-maximal activity (AC50) was 32 µM (active) in experiment [2]; 97.8 µM (active) in experiment [4]; 51.5 µM (active) in [6]; 52.7 µM (active) in [8]; 33.7 µM (active) in experiment [9]. In addition, the outcome in experiment [3], in experiment [5] and in experiment [7] was inactive.
On to `CC(C)c1nnc2ccc(-c3ocnc3-c3cc(F)ccc3F)cn12`, for which the compound was called inactive in experiment [1], in experiment [4], in experiment [6], in experiment [8] and in experiment [10]. Moreover, the half-maximal activity concentration (AC50) in [7] was 58.6 nM (active).
With `CCCCN1C(=O)[C@@H]([C@H](O)C2CCCCC2)NC(=O)C12CCN(Cc1ccc(Oc3ccc(C(=O)O)cc3)cc1)CC2`, the call in experiment [2], in experiment [3], in [5], in [7], in experiment [8] and in [10] was inactive. In experiment [9], the result was inactive. Moreover, the values for the AC50 in [4] and in experiment [6] were 48.3 µM (active) and 59.8 µM (active), respectively.
Turning to `NC(=O)NN=Cc1ccc([N+](=O)[O-])o1`, the AC50 in experiment [2] is 81.4 µM (active); in experiment [4], 57.6 µM (active); in [9], 56.7 µM (active). For the same compound, the compound was called inactive in [3], in experiment [5], in [6], in experiment [7], in experiment [8] and in experiment [10].
For the compound `CCN(CC)C(=S)SSC(=S)N(CC)CC`, the compound was called inactive in experiment [2], in experiment [3] and in experiment [7]. In addition, the AC50 in experiment [4] is 50.6 µM (active); in experiment [5] it was 78.9 µM (active); in [6] it was 25.2 µM (active); in experiment [8], 26.1 µM (active); in experiment [10], 4.83 µM (active); in experiment [9] it was 3.04 µM (active).
With `O=C(O)c1cccc(C[C@@H]2COc3ccc(OCc4nc5cc(F)ccc5s4)cc3[C@@H]2O)c1`, the AC50 was 50.1 µM (active) in experiment [2]; 53.9 µM (active) in experiment [4]; 93.5 µM (active) in [6]; 156 µM (active) in experiment [8]; 97.2 µM (active) in experiment [10]; 64 µM (active) in [9]. The call in experiment [3], in experiment [5] and in [7] was inactive.
For `Nc1ccn([C@@H]2O[C@H](CO)[C@@H](O)[C@@H]2O)c(=O)n1`, the half-maximal activity concentration (AC50) in experiment [2] was 0.0387 µM (active); in [3], 39.1 nM (active); in [4] it was 0.149 µM (active); in experiment [8], 0.0391 µM (active); in experiment [9], 0.0618 µM (active). Also, the call in experiment [5], in experiment [6] and in experiment [7] was inactive.
For the compound `O=C1CN(N=Cc2ccc([N+](=O)[O-])o2)C(=O)N1`, the AC50 in experiment [4] is 33.6 µM (active); in experiment [10], 58.6 µM (active). Further, the compound was called inactive in experiment [6], in experiment [7] and in experiment [8].
In the case of `Cn1cc[nH]c1=S`, the compound was called inactive in experiment [2], in [3], in experiment [4], in experiment [5], in experiment [6] and in experiment [7]. Further, the compound was classed as inactive in experiment [8], in [10] and in experiment [9].
As to `NC(N)=O`, the result in experiment [2], in experiment [3], in [4], in experiment [5], in [6] and in experiment [7] was inactive. Further, the call in experiment [8] and in [9] was inactive.
Turning to `CCCCCCCCCC`, the result in [2], in [3], in experiment [4], in experiment [5], in experiment [6] and in experiment [7] was inactive. Moreover, the compound was called inactive in experiment [8], in [10] and in [9].
For the compound `OCCOCCOCCO`, the outcome in experiment [2], in experiment [3], in experiment [4], in experiment [5], in [6] and in experiment [7] was inactive. Further, the call in [8], in [10] and in [9] was inactive.
Regarding `NNC(=O)c1ccncc1`, the compound was called inactive in experiment [2], in experiment [3], in [4], in [5], in [6] and in experiment [7]. Further, the outcome in [8], in experiment [10] and in experiment [9] was inactive.
`C[C@@H](Oc1ccc(CNC(=O)c2cccnc2Oc2ccc3c(c2)OCO3)c(F)c1)C(=O)O`: the outcome in [2], in [3], in [4], in experiment [5], in experiment [6] and in [8] was inactive. The compound was classed as inactive in [9]. In addition, the AC50 in experiment [7] is 39.1 nM (active).
As to `CCCCCCCC1CCC(=O)O1` (stereo unspecified), the compound was classed as inactive in experiment [1], in experiment [4], in experiment [6], in experiment [7], in experiment [8] and in [10].
Consider `O=C(O)c1ccc2c(c1)nc(C(=O)NC1CCN(C3CC3)CC1)n2Cc1cc(-c2ccc(Cl)s2)on1`, for which the call in experiment [2], in [3], in experiment [4], in experiment [5], in experiment [6] and in experiment [7] was inactive. Moreover, the result in experiment [8], in experiment [10] and in experiment [9] was inactive.
Consider `CC(C)C(=O)Nc1ccc([N+](=O)[O-])c(C(F)(F)F)c1`, for which the AC50 is 71 µM (active) in [2]; 44.4 µM (active) in experiment [4]; 62.8 µM (active) in experiment [6]; 92.2 µM (active) in experiment [8]; 34.9 µM (active) in [9]. In addition, the result in experiment [3], in experiment [5] and in experiment [7] was inactive.
For `OCC(CO)(CO)CO`, the compound was called inactive in experiment [1], in [2], in experiment [3], in experiment [4], in experiment [5] and in experiment [6]. The outcome in experiment [7], in [8] and in experiment [9] was inactive.

The values are drawn from PubChem BioAssay (EPA / NIEHS).
